Records with an inconclusive call do not appear. Values without a mark were called inactive. Calls come from the whole dose curve.
experiment: qHTS assay to identify small molecule agonists of the AP-1 signaling pathway - cell viability counter screen (AID 1159525); settings: ME-180 (cervical carcinoma) AP-1-bla cells viability, ATP luminescence, 5 h; series mostly up to 76.8 µM; viability change, negative = cytotoxic: at the top concentration; note: nearly all actives have a fitted effect of over 55% in size
Text: National Center for Advancing Translational Sciences [NCATS]
NIH Chemical Genomics Center [NCGC]
U.S. Environmental Protection Agency [EPA]
National Institutes of Environmental Health Sciences [NIEHS]
National Toxicology Program [NTP]
U.S. Food and Drug Administration [FDA]
Activator protein-1 (AP-1), a transcription factor, plays an important role in tumor genesis by regulating genes involved in cell proliferation, differentiation, apoptosis, and angiogenesis. AP-1 activity is induced by a complex network of signaling pathways that involves extracellular signals, such as growth factors. The AP-1 protein complex formed from c-Fos and c-Jun binding to the AP-1 response element results in transcriptional activation of genes containing such elements within their promoter.
Low molecular weight molecules have been discovered and developed to modulate various components of these signaling pathways, for example, MAP kinase inhibitors. However, many points of pathway modulation remain untested due to the lack of chemical probes making this signaling locus of general interest.
Using a beta-lactamase reporter-gene under control of the AP-1 response element, a cell-based assay [CellSensor(TM) AP-1-bla ME-180 developed by Invitrogen Corp.] was used to measure EGF-induced signaling. The Tox21 10K library compounds were measured for their ability to positively modulate the action of EC50 EGF on reporter gene activity. Compounds were screened in a 15-pt titration series in 1536-well format. The cytotoxicity of the Tox21 compound library against this cell line was tested in parallel by measuring the intra cellular ATP content in the same wells.
Tox21 Assay Protocol Summary:
2500 cells/5uL in Opti-MEM medium containing 0.5% dialyzed FBS, 0.1 mM NEAA, 1 mM sodium pyruvate and 10 mM HEPES was dispensed into 1536-well black wall/clear bottom plates using a Multidrop dispenser and cells were cultured at 37 degrees Celsius overnight. Next day 23 nL of compounds dissolved in DMSO, positive controls or DMSO were delivered to each well using a pin tool. The plates were incubated at 37 degrees Celsius for 5 hours. 1 uL of LiveBLAzerTM B/G FRET substrate (Solution A+B+C+D) was added to each well using a Flying Reagent Dispenser. After incubated at room temperature for 2.5 hours the plates were measured on an EnVision plate reader at Excitation 405nm, Emission1=460nm and Emission 2=530nm. The %Activity was determined from the ratio of 460nm/530nm.
After the plates were read for Beta-Lactamase assay on Envision; 3 ul Cell Titer Glo (Promega) was added to measure the cytotoxicity and the plates were then incubated at RT in dark for 30 min. The luminescence was read on ViewLux (Perkin Elmer, Shelton, CT) using 6 sec exposure. ViewLux data was expressed as relative luminescence units.
For primary data analysis, raw plate reads for each titration point were first normalized relative to […] EGF control (100%) and DMSO only wells (basal, 0%).
For primary data analysis for viability assay, raw plate reads for each titration point were first normalized Tetra n-octyl ammonium bromide control (-100%) and DMSO (control, 100%).

Row | Structure (SMILES) | viability change, negative = cytotoxic
1 | CCO[Si](CCCCl)(OCC)OCC | -6.98%
2 | O=C(O)c1ccccc1Cl | -6.8%
3 | Cc1ncc(CO)c(C=O)c1O | -1.09% [at 35.3 µM]
4 | CCOCC(O)COc1ccc(NC(=O)CC[S+](C)C)cc1 (stereo not given) | 2.44% [at 35.3 µM]
5 | COc1cc2nc(N3CCN(C(=O)C4COc5ccccc5O4)CC3)nc(N)c2cc1OC (stereo not given) | -12.7% [at 35.3 µM]
6 | CCOC(=O)NCCOc1ccc(Oc2ccccc2)cc1 | -16.9%
7 | CC1CCC(=O)C1=O (stereo not given) | -11.4%
8 | O=C(Nc1ccccc1)c1ccccc1O | 6.57%
9 | CCC(C)O (stereo not given) | 4.08%
10 | CC1(c2ccccc2)OC(C(=O)O)=CC1=O (stereo not given) | 6.68% [at 35.3 µM]
11 | COc1ccnc(CS(=O)c2nc3ccc(OC(F)F)cc3[nH]2)c1OC (stereo not given) | -29% [at 35.3 µM]
12 | CC(=O)NO | -2.75% [at 35.3 µM]
13 | O=C1CCCCCCCCCCCC(=O)OCCO1 | -0.0172%
14 | c1ccc(-c2ccccn2)nc1 | 1.69%
15 | C#Cc1cccc(Nc2ncnc3cc(OCCOC)c(OCCOC)cc23)c1 | -13.4% [at 35.3 µM]
16 | C=C(C)C(=O)OCC | -0.3%
17 | CN1CCC(=C2c3ccccc3Sc3ccccc32)CC1 | -6.63% [at 35.3 µM]
18 | C=CC1CC2C=CC1C2 (stereo not given) | -7.74%
19 | Nc1c(CC(=O)O)cccc1C(=O)c1ccc(Br)cc1 | -2.12% [at 35.3 µM]
20 | O=C1OC(CN2CCOCC2)CN1/N=C/c1ccc([N+](=O)[O-])o1 (stereo not given) | -11.3% [at 35.3 µM]

Row | Structure (SMILES) | viability change, negative = cytotoxic
21 | Nc1cccc(S(=O)(=O)c2cccc(N)c2)c1 | 0.364%
22 | Brc1c2ccccc2cc2ccccc12 | -1.57%
23 | COc1cc(Cl)c(OC)cc1N | 6.65%
24 | CC(C)(C)OCC1CO1 (stereo not given) | -4.05%
25 | O=C(Cl)c1cc(C(=O)Cl)cc(C(=O)Cl)c1 | 7.65%
26 | O=C1[C@H]2CCCC[C@H]2C(=O)N1CCCCN1CCN(c2nsc3ccccc23)CC1 | -2.2% [at 35.3 µM]
27 | Cc1ccc(C(C)OC(=O)C2(C)CCC(C(=O)O)C2(C)C)cc1 (stereo not given) | -1.39% [at 35.3 µM]
28 | CC(C)OC(=O)C(C)N(C(=O)c1ccccc1)c1ccc(F)c(Cl)c1 (stereo not given) | -8.7%
29 | COc1cc(C(=O)OCCCN2CCCN(CCCOC(=O)c3cc(OC)c(OC)c(OC)c3)CC2)cc(OC)c1OC | -17.1% [at 35.3 µM]
30 | CC[N+](C)(CC)CCOC(=O)C(O)(c1ccccc1)C1CCCCC1 (stereo not given) | -0.136% [at 35.3 µM]
31 | OC[C@H]1O[C@@H](OCCc2ccc(O)cc2)[C@H](O)[C@@H](O)[C@@H]1O | 3.37% [at 35.3 µM]
32 | O=C(O)CC(=O)C(=O)O | 4.13%
33 | O=C(O)C1(C(=O)Nc2ccc(Cl)cc2Cl)CC1 | 6.51%
34 | C[N+]1(C)CCC(OC(=O)C(O)(c2ccccc2)C2CCCC2)C1 (stereo not given) | 2.7% [at 35.3 µM]
35 | Nc1ccc(N)c2c1C(=O)c1ccccc1C2=O | -16.7%
36 | Nc1ccc([N+](=O)[O-])c(C(F)(F)F)c1 | 2.76% [at 35.3 µM]
37 | C[C@@H](c1ncncc1F)C(O)(Cn1cncn1)c1ccc(F)cc1F (stereo not given in full) | -2.21% [at 35.3 µM]
38 | CCOC(=O)Cc1cccc2ccccc12 | -1.2%
39 | C[C@@H]1C[C@H]2[C@@H]3CCC4=CC(=O)C=C[C@]4(C)[C@@]3(F)[C@@H](O)C[C@]2(C)[C@@]1(O)C(=O)COC(=O)c1ccncc1 | -24.1% [at 35.3 µM]
40 | C[N+](C)(C)CCOC(=O)CCC(=O)OCC[N+](C)(C)C | 1.59% [at 35.3 µM]
